ssDAF-12 act: S. stercoralis DAF-12 nuclear receptor activators, primary screen, cell-based, luminescence, HEK293, GRIP1 co-expression, lit1-tk-luc | HEK293 ssDAF-12/GRIP1 lit1-tk-luc reporter; % of 3 µM dafachronic acid response | activation, % at 6.8 µM | 370,000 compounds, 1% hits | AID 652126, 2013;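 active means activation above the mean over all tested compounds plus 3 SD, cut at about 0.9% in these data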;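 further: 0% = DMSO-only wells and 100% = 3 µM delta7-dafachronic acid wells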
DAX1 inh-1: DAX1 (NR0B1) inhibitors on StAR promoter, primary screen, cell-based, luminescence, SF-1 (NR5A1), full-length DAX-1; HEK293T StAR-luciferase reporter, SF-1/DAX-1 repression relief; inhibition, % at 6.8 µM; 370,000 compounds, 1.1% hits;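 active means inhibition above the mean over all tested compounds plus 3 SD, cut at about 3.6% in these data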;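 further: 0% = DAX-1 cells with DMSO and 100% = cells lacking DAX-1 with DMSO; higher inhibition means more luminescence from relief of DAX-1 repression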
DAX1 inh-2: DAX1 (NR0B1) inhibitors, primary screen, cell-based, HEK293, Gal4-DAX1, luciferase luminescence. Nuclear receptor subfamily 0 group B member 1 (Homo sapiens), P51843. HEK293 Gal4-DAX1 luciferase reporter. inhibition, % at 6.75 µM. 340,000 compounds, 0.99% hits;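 active means inhibition above the mean over all tested compounds plus 3 SD, cut at about 4.2% in these data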;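 further: 0% = DAX1-transfected cells with DMSO and 100% = empty-vector control cells with DMSO; inhibition shows as a rise in luminescence from relieved DAX1 repression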
FXN GAA850 act: FXN promoter activators, primary screen, cell-based, luciferase luminescence, HEK293 lucGAA850; HEK293 lucGAA850 FXN promoter luciferase reporter, 24 h; percent of 10 µM SAHA response; activation, % at 6 µM; 360,000 compounds, 0.56% hits; AID 540364, 2011;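 active means activation above the average of all compounds screened plus 3 SD, cutoff fixed separately per campaign, cut at about 7.5% in these data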;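 further: 0% = DMSO wells and 100% = 10 µM SAHA wells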
hcDAF-12 act: H. contortus DAF-12 nuclear receptor activators, primary screen, cell-based, luminescence, HEK293, lit1-tk-luc reporter; HEK293 hcDAF-12 lit1-tk-luc reporter; 0% DMSO, 100% Δ7-dafachronic acid; activation, % at 6.8 µM; 370,000 compounds, 1.4% hits; AID 652067, 2013;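 active means activation above the mean of all tested compounds plus 3 SD, cut at about 5.5% in these data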;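 further: 100% = response to 3 µM Δ7-dafachronic acid high control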
hgDAF12 agonist: H. glycines DAF-12 receptor agonists, primary screen, cell-based, luminescence, HEK293, GAL4 fusion, UAS-luciferase; Nuclear hormone receptor DAF-12 (Heterodera glycines), GAL4 fusion; activation, % at 6.8 µM; 370,000 compounds, 1.8% hits; HEK293 GAL4-hgDAF12 UAS-luciferase reporter, agonist luminescence; normalized to butyrate control; AID 687014, 2013;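 active means activation above a cutoff set at the mean of all screened compounds plus 3 SD, cut at about 10% in these data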;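 further: 0% = DMSO wells and 100% = sodium butyrate wells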
DAX1 conf: DAX1 (NR0B1) inhibitors relieving SF-1 repression, confirmation, cell-based, luminescence, HEK293T, full-length DAX-1, SF-1 activated StAR promoter. shares compounds with DAX1 inh-1. HEK293T StAR-promoter luciferase reporter, SF-1/DAX-1 repression. inhibition, % at 6.8 µM. 2,400 compounds, 87% hits. AID 652134, 2013;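 active means inhibition above the average of every tested compound plus 3 SD, cut at about 3.8% in these data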;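 further: 0% = DAX-1 cells with DMSO and 100% = no DAX-1 control cells with DMSO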
Target sequence (P51843 whole entry, looked up): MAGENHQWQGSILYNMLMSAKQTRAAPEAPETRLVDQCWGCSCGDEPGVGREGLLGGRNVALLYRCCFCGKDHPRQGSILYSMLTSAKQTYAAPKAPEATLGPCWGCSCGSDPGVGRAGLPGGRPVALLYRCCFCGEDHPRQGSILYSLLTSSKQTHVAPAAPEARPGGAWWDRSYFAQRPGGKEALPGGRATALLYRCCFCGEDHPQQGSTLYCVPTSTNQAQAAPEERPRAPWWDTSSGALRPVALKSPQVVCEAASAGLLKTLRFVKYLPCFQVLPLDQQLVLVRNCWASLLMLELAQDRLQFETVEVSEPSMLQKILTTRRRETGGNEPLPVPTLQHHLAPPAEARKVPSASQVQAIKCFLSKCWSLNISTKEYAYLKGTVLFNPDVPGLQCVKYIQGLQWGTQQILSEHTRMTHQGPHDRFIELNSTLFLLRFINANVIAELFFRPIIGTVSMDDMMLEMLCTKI
SF1 mutant ctr: StAR reporter signal changes without DAX1, counter-screen for DAX1 inhibitor project, cell-based, luminescence, AF-2 mutant SF-1, transactivation; HEK293 StAR-luciferase, SF-1 AF2 mutant; inhibition, % at 6.8 µM; shares compounds with DAX1 inh-1; 2,400 compounds, 78% hits;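 active means inhibition above the mean of all tested compounds plus 3 SD, cut at about 3% in these data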;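 further: 0% = DAX-1 transfected cells with DMSO and 100% = cells without DAX-1 with DMSO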
Numbers without * were called inactive. Compounds with a hit are over-represented: about 4.5% of the library has one in this group of screens.

What do the screens show for `CCN1CCn2c3c(c4cc(C)ccc42)CCCC31` (stereo unspecified)?
ssDAF-12 act: -1; DAX1 inh-1: 1; DAX1 inh-2: 1; FXN GAA850 act: 1; hcDAF-12 act: -1; hgDAF12 agonist: 0

What do the screens show for `CCNC(=O)Nc1ccc2c(c1)C(=O)N(C)[C@H]1CC[C@@H](CC(=O)NCCN3CCCC3)O[C@@H]1CO2`?
ssDAF-12 act: 0; DAX1 inh-1: 0; hcDAF-12 act: 1; hgDAF12 agonist: 6

How did O=C(NCCc1cccc(Cl)c1)c1cccs1 do in these assays?
ssDAF-12 act: -2; DAX1 inh-1: 4.5*; DAX1 inh-2: 0; FXN GAA850 act: 3; hcDAF-12 act: 4; hgDAF12 agonist: 11*; DAX1 conf: 6.6*; SF1 mutant ctr: 3.8*

How did CCOc1ncccc1C(=O)OCCCC(=O)c1ccc(Br)cc1 do in these assays?
ssDAF-12 act: -1; DAX1 inh-1: 1; DAX1 inh-2: 0; FXN GAA850 act: 3; hcDAF-12 act: -1; hgDAF12 agonist: 4

Results for CCCC(=O)Nc1cc(C)c2c(=O)oc3ccccc3c2n1 ?
ssDAF-12 act: -1; DAX1 inh-1: 1; DAX1 inh-2: 0; FXN GAA850 act: 2; hcDAF-12 act: 0; hgDAF12 agonist: -3

What do the screens show for `N#Cc1ccccc1S(=O)(=O)N1CCC(C(=O)NCc2ccccc2CN2CCCC2)CC1`?
ssDAF-12 act: -1; DAX1 inh-1: 5.4*; DAX1 inh-2: 0; FXN GAA850 act: 1; hcDAF-12 act: -1; hgDAF12 agonist: 0; DAX1 conf: 2; SF1 mutant ctr: -1

What do the screens show for `C/C(=N\NC(=O)c1ccn(C)n1)c1ccc(NC(=O)c2cccc(F)c2)cc1`?
ssDAF-12 act: 0; DAX1 inh-1: 8.4*; DAX1 inh-2: 0; FXN GAA850 act: 5; hcDAF-12 act: 2; hgDAF12 agonist: 9; DAX1 conf: -2; SF1 mutant ctr: -1

Results for CC(=O)c1ccc(-c2c(CCO)sc3ccccc23)cc1 ?
ssDAF-12 act: -1; DAX1 inh-1: 5.7*; hcDAF-12 act: 2; hgDAF12 agonist: 8; DAX1 conf: 3; SF1 mutant ctr: 3.0*

Results for O=C(Nc1ccc(S(=O)(=O)N2CCCCCC2)cc1)c1[nH]ncc1[N+](=O)[O-] ?
ssDAF-12 act: 0; DAX1 inh-1: 7.0*; DAX1 inh-2: 1; FXN GAA850 act: 4; hcDAF-12 act: 0; hgDAF12 agonist: 5; DAX1 conf: 3; SF1 mutant ctr: 2

What do the screens show for `COc1ccc2c(c1)C1(Nc3ccccc3-c3nc4ccccc4n31)C(=O)N2` (stereo unspecified)?
ssDAF-12 act: -2; DAX1 inh-1: 1; DAX1 inh-2: -1; FXN GAA850 act: -1; hcDAF-12 act: -1; hgDAF12 agonist: -2

What do the screens show for `CCc1nnc(NC(=O)c2ccc(OC)cc2OC)s1`?
ssDAF-12 act: 0; DAX1 inh-1: 6.8*; DAX1 inh-2: 0; FXN GAA850 act: 0; hcDAF-12 act: 6.1*; hgDAF12 agonist: 12*; DAX1 conf: 13*; SF1 mutant ctr: 5.7*

Screening results (PubChem BioAssay)
